Laboratory results: the supplement of paper PMC10849652
About 7,900 targets were measured; listed, in parts, are those with a hit and a random draw of the rest. About 0.6% of all pairs of compound and target were hits. Unmarked numbers belong to inactive results.

Chain of UniProt P51809 (P51809 whole entry, looked up): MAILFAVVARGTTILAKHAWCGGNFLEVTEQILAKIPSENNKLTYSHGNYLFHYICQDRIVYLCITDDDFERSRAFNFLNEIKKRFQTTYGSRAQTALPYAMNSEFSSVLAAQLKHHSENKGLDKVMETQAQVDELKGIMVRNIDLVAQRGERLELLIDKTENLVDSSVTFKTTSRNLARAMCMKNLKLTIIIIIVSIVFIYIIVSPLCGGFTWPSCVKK
Chain of UniProt Q7Z7E8 (Q7Z7E8 whole entry, looked up): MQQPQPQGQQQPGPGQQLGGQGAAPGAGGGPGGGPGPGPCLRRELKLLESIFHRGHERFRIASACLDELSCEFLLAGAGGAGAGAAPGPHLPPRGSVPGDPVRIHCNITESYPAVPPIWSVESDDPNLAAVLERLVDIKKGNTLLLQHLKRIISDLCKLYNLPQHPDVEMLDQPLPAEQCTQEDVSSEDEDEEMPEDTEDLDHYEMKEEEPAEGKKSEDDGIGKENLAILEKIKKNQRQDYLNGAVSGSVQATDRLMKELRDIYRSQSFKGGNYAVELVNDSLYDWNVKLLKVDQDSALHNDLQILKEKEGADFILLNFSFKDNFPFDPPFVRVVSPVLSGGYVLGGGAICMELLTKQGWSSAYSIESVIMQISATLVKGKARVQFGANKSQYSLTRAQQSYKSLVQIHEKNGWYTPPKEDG
Chain of UniProt Q92973 (Q92973 whole entry, looked up): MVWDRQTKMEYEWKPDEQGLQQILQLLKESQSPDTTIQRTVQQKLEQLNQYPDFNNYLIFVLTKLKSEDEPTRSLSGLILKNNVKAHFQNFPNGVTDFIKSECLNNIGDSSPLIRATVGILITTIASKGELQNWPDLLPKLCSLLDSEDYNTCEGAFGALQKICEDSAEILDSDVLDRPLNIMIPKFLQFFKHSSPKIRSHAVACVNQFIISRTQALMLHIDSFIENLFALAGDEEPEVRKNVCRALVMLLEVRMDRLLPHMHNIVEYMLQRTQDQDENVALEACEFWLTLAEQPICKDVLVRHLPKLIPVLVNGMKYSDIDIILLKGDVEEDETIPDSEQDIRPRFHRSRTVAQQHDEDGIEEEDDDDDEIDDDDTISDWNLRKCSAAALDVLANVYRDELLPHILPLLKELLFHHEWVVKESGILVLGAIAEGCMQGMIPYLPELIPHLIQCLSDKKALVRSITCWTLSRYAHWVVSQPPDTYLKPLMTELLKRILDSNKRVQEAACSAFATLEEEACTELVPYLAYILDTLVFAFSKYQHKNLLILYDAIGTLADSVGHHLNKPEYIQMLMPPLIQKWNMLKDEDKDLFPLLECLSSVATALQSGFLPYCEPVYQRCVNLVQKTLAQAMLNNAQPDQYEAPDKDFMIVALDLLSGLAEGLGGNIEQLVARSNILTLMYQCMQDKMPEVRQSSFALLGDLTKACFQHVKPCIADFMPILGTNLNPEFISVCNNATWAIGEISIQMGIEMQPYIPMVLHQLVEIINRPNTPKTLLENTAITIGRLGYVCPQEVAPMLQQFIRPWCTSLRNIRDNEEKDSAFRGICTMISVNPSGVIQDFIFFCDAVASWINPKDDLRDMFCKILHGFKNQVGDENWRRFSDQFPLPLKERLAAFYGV
Chain of UniProt Q9NP79 (Q9NP79 whole entry, looked up): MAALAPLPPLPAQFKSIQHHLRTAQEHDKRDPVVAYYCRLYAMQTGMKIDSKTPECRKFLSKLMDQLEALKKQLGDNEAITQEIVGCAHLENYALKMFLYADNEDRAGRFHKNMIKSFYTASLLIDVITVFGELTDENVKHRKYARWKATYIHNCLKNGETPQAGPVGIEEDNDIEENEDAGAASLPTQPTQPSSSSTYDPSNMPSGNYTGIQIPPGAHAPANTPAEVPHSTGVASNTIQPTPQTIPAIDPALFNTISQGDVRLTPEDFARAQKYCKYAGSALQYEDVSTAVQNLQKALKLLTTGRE
Chain of UniProt P02585 (P02585 whole entry, looked up): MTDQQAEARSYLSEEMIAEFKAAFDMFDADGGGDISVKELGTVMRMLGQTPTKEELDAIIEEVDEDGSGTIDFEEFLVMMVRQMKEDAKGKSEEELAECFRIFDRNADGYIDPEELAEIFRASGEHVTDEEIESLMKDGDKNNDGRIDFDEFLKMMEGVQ
Chain of UniProt Q99816 (Q99816 whole entry, looked up): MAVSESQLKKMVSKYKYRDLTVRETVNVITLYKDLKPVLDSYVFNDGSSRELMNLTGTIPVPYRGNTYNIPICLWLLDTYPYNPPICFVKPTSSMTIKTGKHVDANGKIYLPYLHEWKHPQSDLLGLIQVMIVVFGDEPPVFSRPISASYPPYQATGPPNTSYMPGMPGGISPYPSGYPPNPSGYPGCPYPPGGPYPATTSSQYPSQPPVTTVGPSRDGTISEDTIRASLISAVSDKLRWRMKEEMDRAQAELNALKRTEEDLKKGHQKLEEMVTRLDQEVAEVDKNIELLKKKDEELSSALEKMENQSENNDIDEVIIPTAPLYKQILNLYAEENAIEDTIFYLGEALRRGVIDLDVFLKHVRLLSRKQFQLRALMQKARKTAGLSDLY
Chain of UniProt Q9H269 (Q9H269 whole entry, looked up): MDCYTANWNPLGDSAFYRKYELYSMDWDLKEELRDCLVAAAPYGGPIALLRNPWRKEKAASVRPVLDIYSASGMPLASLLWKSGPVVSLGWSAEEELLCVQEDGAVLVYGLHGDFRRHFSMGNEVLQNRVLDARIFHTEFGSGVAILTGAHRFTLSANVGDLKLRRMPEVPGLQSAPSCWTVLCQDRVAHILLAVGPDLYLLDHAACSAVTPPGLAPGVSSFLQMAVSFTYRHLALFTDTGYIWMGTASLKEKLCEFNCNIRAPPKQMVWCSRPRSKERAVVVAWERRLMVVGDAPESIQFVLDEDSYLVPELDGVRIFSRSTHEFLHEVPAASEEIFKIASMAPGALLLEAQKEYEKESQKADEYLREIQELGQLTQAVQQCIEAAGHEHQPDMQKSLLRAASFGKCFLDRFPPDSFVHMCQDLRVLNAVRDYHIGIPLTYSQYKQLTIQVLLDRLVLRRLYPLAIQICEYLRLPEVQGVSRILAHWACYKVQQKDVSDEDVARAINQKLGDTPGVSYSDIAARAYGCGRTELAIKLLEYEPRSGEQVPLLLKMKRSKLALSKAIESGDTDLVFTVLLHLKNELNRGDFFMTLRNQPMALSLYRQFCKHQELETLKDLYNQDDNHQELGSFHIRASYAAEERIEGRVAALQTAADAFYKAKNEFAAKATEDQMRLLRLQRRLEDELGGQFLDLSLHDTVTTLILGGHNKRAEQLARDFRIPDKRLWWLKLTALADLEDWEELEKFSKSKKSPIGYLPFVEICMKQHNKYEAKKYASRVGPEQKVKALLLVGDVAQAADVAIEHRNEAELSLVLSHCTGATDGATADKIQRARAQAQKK
Chain of UniProt Q9Y4E8 (Q9Y4E8 whole entry, looked up): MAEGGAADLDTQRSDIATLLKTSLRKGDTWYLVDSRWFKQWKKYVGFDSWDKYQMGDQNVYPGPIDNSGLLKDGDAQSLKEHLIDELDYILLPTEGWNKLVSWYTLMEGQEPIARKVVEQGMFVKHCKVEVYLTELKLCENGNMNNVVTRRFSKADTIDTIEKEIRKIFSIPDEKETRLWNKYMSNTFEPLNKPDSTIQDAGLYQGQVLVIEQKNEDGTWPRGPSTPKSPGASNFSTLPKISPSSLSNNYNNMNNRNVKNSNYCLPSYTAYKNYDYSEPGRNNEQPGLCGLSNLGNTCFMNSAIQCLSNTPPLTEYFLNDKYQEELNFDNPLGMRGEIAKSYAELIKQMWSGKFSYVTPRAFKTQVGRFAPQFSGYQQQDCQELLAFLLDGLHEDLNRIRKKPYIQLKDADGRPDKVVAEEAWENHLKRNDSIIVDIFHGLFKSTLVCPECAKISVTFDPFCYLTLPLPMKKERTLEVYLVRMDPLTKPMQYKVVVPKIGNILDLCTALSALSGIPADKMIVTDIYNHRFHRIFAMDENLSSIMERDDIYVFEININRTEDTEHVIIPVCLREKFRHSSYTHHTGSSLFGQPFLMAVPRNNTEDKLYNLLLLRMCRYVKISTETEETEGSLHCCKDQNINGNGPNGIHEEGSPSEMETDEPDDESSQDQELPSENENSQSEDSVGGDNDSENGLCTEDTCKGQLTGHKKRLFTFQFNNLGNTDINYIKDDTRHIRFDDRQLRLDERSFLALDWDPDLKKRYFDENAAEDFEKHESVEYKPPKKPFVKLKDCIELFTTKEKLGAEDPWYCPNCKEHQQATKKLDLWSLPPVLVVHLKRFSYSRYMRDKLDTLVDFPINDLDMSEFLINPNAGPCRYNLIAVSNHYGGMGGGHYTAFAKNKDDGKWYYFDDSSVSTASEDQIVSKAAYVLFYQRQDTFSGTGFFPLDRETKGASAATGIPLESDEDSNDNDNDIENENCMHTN
Chain of UniProt Q9NQH7 (Q9NQH7 whole entry, looked up): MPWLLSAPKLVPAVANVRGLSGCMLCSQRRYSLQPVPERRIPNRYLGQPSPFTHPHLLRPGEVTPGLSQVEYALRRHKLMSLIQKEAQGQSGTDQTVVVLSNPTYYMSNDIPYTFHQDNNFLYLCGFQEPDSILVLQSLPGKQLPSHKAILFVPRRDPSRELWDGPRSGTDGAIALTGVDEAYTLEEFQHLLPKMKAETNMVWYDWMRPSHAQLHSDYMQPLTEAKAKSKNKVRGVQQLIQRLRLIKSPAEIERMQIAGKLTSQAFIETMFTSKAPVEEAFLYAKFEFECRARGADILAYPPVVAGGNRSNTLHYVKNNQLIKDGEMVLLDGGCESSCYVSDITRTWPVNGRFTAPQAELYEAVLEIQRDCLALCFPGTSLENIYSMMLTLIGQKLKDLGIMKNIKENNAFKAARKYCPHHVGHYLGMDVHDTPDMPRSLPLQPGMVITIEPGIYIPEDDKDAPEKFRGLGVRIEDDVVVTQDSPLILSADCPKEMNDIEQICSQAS
Chain of UniProt A0PJW6 (A0PJW6 whole entry, looked up): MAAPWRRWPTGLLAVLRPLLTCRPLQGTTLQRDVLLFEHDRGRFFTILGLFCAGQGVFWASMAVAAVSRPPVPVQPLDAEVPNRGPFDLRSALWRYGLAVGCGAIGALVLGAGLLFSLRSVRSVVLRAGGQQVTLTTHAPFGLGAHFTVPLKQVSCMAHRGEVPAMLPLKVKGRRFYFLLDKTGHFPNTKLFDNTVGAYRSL

The targets below were run with C[C@H](C1=CC=C(C=C1)C(=O)NC2=C3C=CNC3=NC=C2)N (assay: log2 fold change, soluble protein after heating vs DMSO (PISA); higher = thermal stabilisation; K562 cells, 10 uM, 30 min; active = over 0.2 and 3.5 SD of the protein, either way, in both replicates (recomputed)).
In short: (§1)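 K562 cells at 2×10^6 cells/mL were given 10 μM compound for 30 min. Aliquots then went through 3 min of heating across 48°C-58°C, were pooled, and were extracted in PBS with 0.5% NP-40 at 4°C, and the supernatant after 21,000xg for 90 min was quantified by TMTpro 16plex LC-MS/MS with channel sums equalised. Thermal stability relative to control samples, from duplicates, is given as log2 fold change.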
Target TSG101 (UniProt Q99816) has a log2 fold change of -0.054.
Work on VTA1 (UniProt Q9NP79) yielded a log2 fold change of -0.019.
VDAC1 (UniProt P21796) gave a log2 fold change of -0.063.
For WASHC2C, A0A096LPC5, the log2 fold change was 0.025.
Target VTI1B (UniProt Q9UEU0) has a log2 fold change of 0.032.
With UBE2Q1 (UniProt Q7Z7E8) the log2 fold change was 0.004.
For TMEM106B (UniProt Q9NUM4), the log2 fold change was -0.054.
TMEM164 (UniProt Q5U3C3) gave a log2 fold change of 0.05.
USP48 isoform 8 (UniProt Q86UV5) showed a log2 fold change of -0.133.
With USP15 (UniProt Q9Y4E8) the log2 fold change was -0.009.
Work on UFD1 isoform 1 (UniProt Q92890) yielded a log2 fold change of -0.022.
In the case of WDR46 (UniProt O15213), the log2 fold change is reported as 0.445.
For USP14 (UniProt P54578), the log2 fold change was -0.037.
XPNPEP3 (UniProt Q9NQH7) showed a log2 fold change of -0.001.
In the case of UCHL5 (UniProt Q9Y5K5), the log2 fold change is reported as -0.005.
In the case of VPS16 (UniProt Q9H269), the log2 fold change is reported as 0.08.
VAMP7 (UniProt P51809) gave a log2 fold change of -0.046.
XPO1 (UniProt O14980) was tested, and the log2 fold change was 0.006.
TNFRSF10A (UniProt O00220) gave a log2 fold change of -0.073.
Work on UBLCP1 (UniProt Q8WVY7) yielded a log2 fold change of -0.034.
TMEM189-UBE2V1 (UniProt I3L0A0) gave a log2 fold change of 0.051.
With WASH2P (UniProt Q6VEQ5) the log2 fold change was 0.021.
VTI1A (UniProt Q96AJ9) showed a log2 fold change of -0.022.
Work on TNNC2 (UniProt P02585) yielded a log2 fold change of -0.005.
In the case of TMEM223 (UniProt A0PJW6), the log2 fold change is reported as 0.002.
U2AF1 isoform 2 (UniProt Q01081) gave a log2 fold change of -0.134.
XRCC5 (UniProt P13010) was tested, and the log2 fold change was 0.077.
In the case of TNPO1 (UniProt Q92973), the log2 fold change is reported as -0.116.
Work on VPS52 (UniProt Q8N1B4) yielded a log2 fold change of 0.058.
For TMEM263 (UniProt Q8WUH6), the log2 fold change was 0.018.
USP25 isoform 3 (UniProt Q9UHP3) was tested, and the log2 fold change was -0.062.
Work on VPS50 (UniProt Q96JG6) yielded a log2 fold change of 0.049.
UBAP1 isoform 4 (UniProt Q9NZ09) showed a log2 fold change of 0.023.
TNPO2 (UniProt O14787) was tested, and the log2 fold change was -0.037.
With VPS18 (UniProt Q9P253) the log2 fold change was 0.05.
Work on TRIM28 (UniProt Q13263) yielded a log2 fold change of -0.068.

The targets below were run with C[C@H](Nc1ncnc2nc[nH]c12)c1cc2cccc(Cl)c2c(=O)n1-c1ccccc1 [duvelisib] in the same assay as above.
In short: as §1
TSG101 (UniProt Q99816) gave a log2 fold change of 0.019.
VTA1 (UniProt Q9NP79) gave a log2 fold change of 0.019.
In the case of VDAC1 (UniProt P21796), the log2 fold change is reported as -0.002.
WASHC2C, A0A096LPC5 gave a log2 fold change of 0.15.
VTI1B (UniProt Q9UEU0) was tested, and the log2 fold change was -0.045.
In the case of UBE2Q1 (UniProt Q7Z7E8), the log2 fold change is reported as 0.003.
In the case of TMEM106B (UniProt Q9NUM4), the log2 fold change is reported as 0.03.
With TMEM164 (UniProt Q5U3C3) the log2 fold change was 0.601 (active).
With USP48 isoform 8 (UniProt Q86UV5) the log2 fold change was 0.088.
For USP15 (UniProt Q9Y4E8), the log2 fold change was 0.01.
Work on UFD1 isoform 1 (UniProt Q92890) yielded a log2 fold change of 0.043.
For WDR46 (UniProt O15213), the log2 fold change was -0.199.
For USP14 (UniProt P54578), the log2 fold change was 0.067.
Work on XPNPEP3 (UniProt Q9NQH7) yielded a log2 fold change of 0.059.
With UCHL5 (UniProt Q9Y5K5) the log2 fold change was -0.006.
For VPS16 (UniProt Q9H269), the log2 fold change was 0.023.
VAMP7 (UniProt P51809) gave a log2 fold change of -0.005.
Work on XPO1 (UniProt O14980) yielded a log2 fold change of -0.024.
In the case of TNFRSF10A (UniProt O00220), the log2 fold change is reported as 0.
Work on UBLCP1 (UniProt Q8WVY7) yielded a log2 fold change of 0.03.
Target TMEM189-UBE2V1 (UniProt I3L0A0) has a log2 fold change of 0.042.
WASH2P (UniProt Q6VEQ5) gave a log2 fold change of -0.02.
VTI1A (UniProt Q96AJ9) gave a log2 fold change of 0.1.
With TNNC2 (UniProt P02585) the log2 fold change was 0.072.
Work on TMEM223 (UniProt A0PJW6) yielded a log2 fold change of 0.043.
For U2AF1 isoform 2 (UniProt Q01081), the log2 fold change was 0.044.
Target XRCC5 (UniProt P13010) has a log2 fold change of -0.017.
TNPO1 (UniProt Q92973) gave a log2 fold change of 0.002.
VPS52 (UniProt Q8N1B4) was tested, and the log2 fold change was 0.033.
For TMEM263 (UniProt Q8WUH6), the log2 fold change was -0.007.
With USP25 isoform 3 (UniProt Q9UHP3) the log2 fold change was 0.05.
Work on VPS50 (UniProt Q96JG6) yielded a log2 fold change of -0.017.
UBAP1 isoform 4 (UniProt Q9NZ09) was tested, and the log2 fold change was 0.052.
Target TNPO2 (UniProt O14787) has a log2 fold change of 0.03.
VPS18 (UniProt Q9P253) was tested, and the log2 fold change was -0.035.
TRIM28 (UniProt Q13263) showed a log2 fold change of 0.027.
